Screening data from PubChem BioAssay.
ADAM10 inh = human ADAM10 inhibitors, primary screen, biochemical, QFRET, HTS | Disintegrin and metalloproteinase domain-containing protein 10 (Homo sapiens), O14672 | recombinant ADAM10, EDANS/DABCYL FRET peptide cleavage, 3 h | inhibition, % at 7 µM | 0.62% of 370,000 active | AID 720582, 2013;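 active = inhibition above a per-campaign cutoff equal to the mean of compounds falling between control-based bounds plus 3 SD, cut at about 20% in these data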;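 note: 0% = DMSO wells while the 100% control is not disclosed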
GRIN3A LBD mod = binders of NR3A ligand-binding domain, primary screen, biophysical, differential scanning fluorimetry, uHTS. NR3A LBD differential scanning fluorimetry, Tm shift; 0% = protein alone, 100% = glycine-bound protein. Tm shift relative to glycine control, % at 25 µM. 2.5% of 340,000 active;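 active = melting temperature shift of at least 10% of the positive control shift, at one fixed dose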
rCAG RNA binder = binders of r(CAG) RNA repeats, primary screen, biochemical, fluorescence; inhibition, % at 3 µM; AID 651821, 2012; 1.3% of 370,000 active; r(CAG) RNA repeat, TO-PRO-1 dye displacement fluorescence;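 active = inhibition above the plate cutoff, the mean of all test compounds on that plate plus 3 SD, cut at about 35% in these data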;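 note: 0% = DMSO alone and 100% = 100 µM mitoxantrone as full dye displacement; higher means more dye released from RNA so lower well fluorescence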
ADAM17 inh = ADAM17 inhibitors, primary screen, biochemical, QFRET. 0.83% of 370,000 active. Disintegrin and metalloproteinase domain-containing protein 17 (Homo sapiens), P78536. AID 720648, 2013. recombinant ADAM17, EDANS/DABCYL FRET peptide cleavage. inhibition, % at 6.95 µM;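 active = inhibition above the mean of compounds lying between control limits plus 3 SD, set per campaign, cut at about 8.5% in these data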;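 note: 0% = DMSO-only wells as the low control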
AHR activator = AHR activators, primary screen, cell-based, luminescence, luciferase reporter, human | AID 2796, 2010 | 2.5% of 320,000 active | AHR-responsive luciferase reporter cells | Aryl hydrocarbon receptor (Homo sapiens), P35869 | activation, % at 5 µM; in the data active = activation above about 47%;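 note: 0% = vehicle wells and 100% = reference agonist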
Target sequence (P35869 whole entry, looked up): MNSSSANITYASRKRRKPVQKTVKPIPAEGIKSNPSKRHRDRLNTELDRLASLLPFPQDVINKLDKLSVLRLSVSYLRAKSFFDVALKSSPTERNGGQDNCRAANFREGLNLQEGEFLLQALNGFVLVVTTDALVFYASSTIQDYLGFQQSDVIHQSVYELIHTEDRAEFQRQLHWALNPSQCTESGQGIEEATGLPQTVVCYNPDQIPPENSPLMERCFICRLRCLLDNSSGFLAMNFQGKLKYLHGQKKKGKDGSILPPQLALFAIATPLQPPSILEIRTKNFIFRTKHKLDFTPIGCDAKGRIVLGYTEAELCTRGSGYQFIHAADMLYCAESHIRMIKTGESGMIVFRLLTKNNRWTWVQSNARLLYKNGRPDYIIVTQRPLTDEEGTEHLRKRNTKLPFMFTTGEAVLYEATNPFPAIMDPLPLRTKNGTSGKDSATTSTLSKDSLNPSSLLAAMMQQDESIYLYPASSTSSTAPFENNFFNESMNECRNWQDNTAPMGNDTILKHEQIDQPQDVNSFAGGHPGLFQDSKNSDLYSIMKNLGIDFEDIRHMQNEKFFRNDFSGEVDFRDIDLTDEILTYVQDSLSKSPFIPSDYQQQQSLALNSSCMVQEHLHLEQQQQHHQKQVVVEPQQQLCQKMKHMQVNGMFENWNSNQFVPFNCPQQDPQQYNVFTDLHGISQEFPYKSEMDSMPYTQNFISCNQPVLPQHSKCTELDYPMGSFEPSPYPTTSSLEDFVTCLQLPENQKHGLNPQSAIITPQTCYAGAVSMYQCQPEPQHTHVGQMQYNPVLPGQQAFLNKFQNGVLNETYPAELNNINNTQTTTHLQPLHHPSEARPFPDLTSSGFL
KLK7 zymogen act = proKLK7 zymogen activators, primary screen, biochemical, fluorescence intensity. activation, % at 7 µM. Kallikrein-7 (Homo sapiens), P49862. purified proKLK7, EDANS-DABCYL substrate fluorescence; 100% is mature enzyme control, 0% vehicle. 0.9% of 370,000 active;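 active = activation above the mean of all tested compounds plus 3 SD, computed per campaign excluding outliers beyond control limits, cut at about 13% in these data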
rCAG bind conf = small molecules binding CAG repeat RNA – biochemical, fluorescence, confirmation; shares compounds with rCAG RNA binder; r(CAG) RNA repeat, TO-PRO-1 dye displacement fluorescence; inhibition, % at 3 µM; 70% of 4,300 active;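 active = inhibition above a per-plate cutoff, the mean inhibition of sample wells plus 3 SD, cut at about 35% in these data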;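 note: loss of TO-PRO-1 fluorescence as compound displaces dye from 1x1 AA loop RNA; 0% = DMSO only wells and 100% = 100 µM mitoxantrone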
DNA CAG counter = displacement of TO-PRO-1 from CAG DNA duplex, counter-screen for rCAG RNA repeat binder project, biochemical, fluorescence, TO-PRO-1 dye, d(CAG) DNA oligo. shares compounds with rCAG RNA binder. d(CAG) DNA oligo TO-PRO-1 dye displacement. inhibition, % at 3 µM. 94% of 4,300 active. AID 652068, 2013;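 active = inhibition above its plate's cutoff, the mean test-well inhibition plus 3 SD, cut at about 4.8% in these data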;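 note: 0% = DNA dye mix with DMSO and 100% = 100 µM mitoxantrone; hits displace the dye from DNA and so lower well fluorescence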
* marks the source's active call; other numbers are inactive results; nt = no result given. Rows were chosen to be rich in hits. Some 7% of all compounds tested hit in one or more screens of this group.

SMILES | ADAM10 inh | GRIN3A LBD mod | rCAG RNA binder | ADAM17 inh | AHR activator | KLK7 zymogen act | rCAG bind conf | DNA CAG counter
O=C(Nc1nnc(SCc2ccccc2)s1)c1cccc([N+](=O)[O-])c1 | 4 | 1 | 36* | -3 | 1 | 0 | 23 | 6.0*
Cc1ccc(C)n1NC(=O)c1ccccc1O | -18 | -2 | 36* | -3 | 17 | 0 | 22 | 13*
CC(=O)c1ccc(NC(=O)CSc2nnc(-c3ccco3)c(-c3ccco3)n2)cc1 | -6 | -11 | 45* | -1 | 2 | 0 | 37* | 15*
CCN(CC)c1ccc(NC(=O)CSc2ccsc2[N+](=O)[O-])c(C)c1 | 1 | -5 | 17 | 1 | 10 | 0 | nt | nt
Cc1ccc(NC(=S)NNC(=O)c2cccc([N+](=O)[O-])c2)cc1Cl | 18 | 12* | 73* | 3 | 24 | 1 | 70* | 24*
COc1cc(-n2c(C)nc3cc(C(=O)N4CCN(C(C)=O)CC4)ccc32)cc(OC)c1OC | -13 | nt | 4 | 3 | nt | 0 | nt | nt
O=C(N=Nc1c(O)[nH]c2ccccc12)c1ccccc1NS(=O)(=O)c1cccs1 | 12 | -1 | 65* | 2 | -2 | 0 | 41* | 15*
Cc1cccc(CCNS(=O)(=O)c2ccc3c(c2)NC(=O)C(C)S3)c1 (stereo not given) | 8 | -3 | 0 | 2 | -1 | -1 | nt | nt
CC(C)N(C[C@@H]1CSCCS(=O)(=O)N1)C(C)C | -17 | nt | 1 | -1 | nt | 0 | nt | nt
Cc1ccc(C(=O)O)cc1-c1ccc(/C=C2\SC(=O)N(CC(=O)Nc3ccccc3)C2=O)o1 | 3 | -3 | 42* | -2 | -1 | 1 | 89* | 66*
COc1ccc([C@@H]2CC=C(C(=O)O)[C@H](c3ccc(C)cc3)N2S(=O)(=O)c2ccc(C)cc2)cc1OC | -8 | 1 | 40* | -4 | -1 | 1 | 36* | 7.8*
COc1ccc(/C=N/NC(=O)c2cc3c(ccc4ccccc43)o2)c(OC)c1 | -63 | 7 | 5 | -12 | nt | -23 | nt | nt
O=C(O)c1cccc(N/N=C/C2=C(Cl)c3cc(Cl)ccc3SC2)c1 | 3 | -15 | 35* | 0 | nt | 0 | 80* | 50*
COc1cc(/C=C2\SC(=S)N(NS(=O)(=O)c3ccc(C)cc3)C2=O)ccc1O | 13 | -5 | 45* | 2 | 1 | 0 | 30 | 9.9*
Cc1cc(=O)oc2cc(OCCCC[n+]3ccccc3)ccc12 | -108 | -4 | -2 | -35 | 2 | 1 | nt | nt
O=C(CCCN1C(=O)/C(=C/c2cccs2)SC1=S)Nc1ccc(C(=O)O)cc1 | -8 | -3 | 42* | -9 | -1 | 1 | 39* | 7.8*
CCOC(CNC(=O)C1CCN(S(=O)(=O)c2ccc3nc4c(c(C(=O)O)c3c2)CCCCC4)CC1)OCC | 5 | 3 | 6 | -5 | 0 | 0 | nt | nt
CC1(C(=O)NS(=O)(=O)c2ccc(Cl)cc2)CCN1C(=O)Cc1cccc2ccccc12 (stereo not given) | 3 | nt | 46* | 5 | nt | 0 | 31 | 7.6*
CCOc1ccc(-n2c(SCC(=O)Nc3ccc(CC)cc3)nc3n[nH]c(C)c3c2=N)cc1 | -22 | 3 | 7 | -5 | 27 | 0 | nt | nt
O=S1(=O)c2ccc(N3CCCC3)cc2Oc2ccccc2CN1Cc1cn(Cc2ccc(C(F)(F)F)cc2)nn1 | -8 | nt | 12 | -6 | nt | 0 | nt | nt
O=C1c2cc(O)cc(O)c2C(=O)c2c1cc(O)c([C@@H](CO)CCO)c2O | -12 | 1 | 53* | 6 | 15 | 0 | 44* | 19*
O=C(N/N=C1/CC2CCC1C2)c1cc2ccccc2cc1O (stereo not given) | -1 | -6 | 51* | -7 | 7 | -1 | 9 | 4
Cc1nn(-c2ccccc2)c2sc(C(=O)c3c(N)n(C)c(=O)n(C)c3=O)cc12 | -1 | -2 | 7 | -4 | 14 | -17 | nt | nt
Cc1nn(-c2ccc(C(F)(F)F)cn2)c(C)c1Oc1ccccc1O | 6 | -7 | -3 | 0 | -1 | 0 | nt | nt
Cc1ccc(CN2C(=O)S/C(=C\c3ccccc3OCC(=O)O)C2=O)cc1 | -6 | 0 | 60* | -5 | 1 | 0 | 64* | 18*
SMILES | ADAM10 inh | GRIN3A LBD mod | rCAG RNA binder | ADAM17 inh | AHR activator | KLK7 zymogen act | rCAG bind conf | DNA CAG counter
CCCCCCCCCCCCN1[C@@H](CC(C)=O)c2cc(C(F)(F)F)ccc2S1(=O)=O | -6 | -3 | -1 | -3 | -2 | 0 | nt | nt
Cc1cc(S(=O)(=O)Nc2cccc(C(=O)O)c2)c(C)c(S(=O)(=O)c2ccc(Cl)cc2)c1 | -7 | 1 | 33 | 1 | -1 | 0 | nt | nt
COc1ccc(NS(=O)(=O)c2ccc(O)c(NC(=O)c3ccc(S(=O)(=O)N4CCCC4)cc3)c2)cc1 | 17 | 4 | 74* | 0 | 1 | 0 | 50* | 18*
CCOC(=O)c1c(NC(=O)CSc2nnc(C)c(=O)[nH]2)sc2c1CCCC2 | -2 | -7 | 69* | 1 | 1 | 0 | 66* | 20*
O=C(O)c1cc(NC(=O)c2ccc([N+](=O)[O-])cc2)cc(NC(=O)c2ccc([N+](=O)[O-])cc2)c1 | -2 | -7 | 50* | -5 | 0 | 0 | 34 | 7.2*
COCc1[nH]nc2c1C(c1cccc(C(F)(F)F)c1)N(c1ccc(OC)cc1)C2=O (stereo not given) | -3 | nt | 1 | -4 | nt | 0 | nt | nt
CC(=O)NS(=O)(=O)c1ccc(NC(=O)c2ccc(Cl)cc2[N+](=O)[O-])cc1 | 3 | -2 | 18 | 2 | -1 | 1 | nt | nt
C=CCNC(=O)c1nc2ccccc2s1 | 0 | 0 | 1 | -4 | 15 | 0 | nt | nt
C=CCOc1ccc(/C=C2\SC(=S)N(NS(=O)(=O)c3ccccc3)C2=O)cc1 | 8 | -7 | 88* | 0 | 1 | 0 | 79* | 46*
CCCCOc1ccccc1NC(=O)c1ccc(=O)[nH]c1 | 3 | 1 | 0 | 1 | 1 | 0 | nt | nt
